We go through 42 compounds from PubChem BioAssay (NCATS).

Where “and” joins values, the source holds several entries; their conditions need not be identical. Equal entries are not always repeated. Inconclusive results are not listed. Entries that show only a call come without a potency. Where a structure was tested more than once in an assay, its records may differ in their call. Calls of active or inactive are those of the source. Unless noted, calls follow the shape of the dose curve; as a rule, active = well fitted curve in the direction sought with a large enough effect; inconclusive = small, poorly fitted or top-dose-only effect, or another doubt; inactive = no such curve, though single readings can be large; an effect the other way counts as inactive or inconclusive.

Assay [1] can be described thus: qHTS for Inhibitors of Cell Surface uPA Generation: Validation Assay (AID 493164).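 Also: RAW 264.7 macrophage cells exposed to compound for 18 h.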 The essentials: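 Compounds are titrated over seven points (2.45 nM–38.3 uM final) onto pre-plated RAW 264.7 cells and incubated for 18 h. Retained intracellular ATP, measured with ATP-Lite, indicates blocked lethal factor entry.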
On the technique in general: qHTS replaces the single test concentration by a dilution series.

In assay [2] the target is Peptidyl-prolyl cis-trans isomerase NIMA-interacting 1 (Homo sapiens) (UniProt Q13526). Description: qHTS Validation Assay to Find Inhibitors of Pin1 (AID 504536; active = well fitted inhibition curve with a large enough effect in the polarisation, with a control signal flat, not every such curve was filed as active; the % refers to the polarisation). The procedure, abridged: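 Fluorescence polarization competition: compounds (titration) displace HiFluor-488-labeled Pin1-1b peptide from Pin1 (0.3 uM final) in pH 7.5 HEPES buffer with DTT, 10 min at room temperature; %Activity normalized to no-enzyme wells, curves fitted.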

The target in assay [3] is Phosphoglycerate kinase, glycosomal (Trypanosoma brucei brucei) (UniProt P07378). Briefly: qHTS Validation Assay to Find Inhibitors of Phosphoglycerate Kinase (AID 504547). The procedure, abridged: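 Luminescence end-point (Kinase-Glo Plus, 10 min) after a 60 min room-temperature coupled reaction. GAPDH at 100nM final supplies 1,3-BPG to PGK. Buffer: 100mM TEA pH 7.6, 5mM MgCl2, 0.01% Tween-20. Wells lacking PGK served as controls.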

The target of assay [4] is phosphoglycerate mutase (Leishmania major) (UniProt Q4Q090). Briefly: qHTS Validation Assay to Find Inhibitors of Phosphoglycerate Mutase (AID 504548). Also: series mostly up to about 58 µM. The essentials: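 Lm PGAM at 1.25 nM final with substrate in 100 mM TEA pH 7.6, 5 mM MgCl2, 0.01% Tween-20; 45 min at room temperature. Kinase-GloPlus added, 10 min, end-point luminescence read.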
In assay [5] the target is Galactokinase (Homo sapiens) (UniProt P51570). Briefly: qHTS Validation Assay for Inhibitors of Human Galactokinase (GALK) (AID 493189). The procedure, abridged: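 Inhibition was measured as remaining ATP, detected by luciferase luminescence after a 1 h room-temperature reaction. Final conditions: 5 nM GALK, 100 uM galactose, 35 uM ATP, pH 8.0 HEPES buffer.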
The nature of assay [6]: Validation screen for small molecules that induce DNA re-replication in SW480 colon adenocarcinoma cells (AID 504364). The procedure, abridged:
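Read-out: total Hoechst intensity of nuclei by fluorescence scanning imager; hits raise the fraction of nuclei with elevated DNA content. Cells received compound for 48 hr at 37 C before a 40 min stain.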

In assay [7] the target is Ubiquitin carboxyl-terminal hydrolase 1 (Homo sapiens) (UniProt O94782). Description: Inhibitors of USP1/UAF1: Pilot qHTS (AID 504865). Also: nearly all actives have a fitted effect of over 35% in size. Also: potency is read from the fitted curve at half-maximal effect. The essentials:
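Deubiquitinase activity followed as kinetic rhodamine fluorescence release from 150 nM Ub-Rho. 1 nM USP1/UAF1 with compound, after 15 min room-temperature preincubation, in HEPES pH 7.8 buffer containing TCEP, EDTA, BSA and Tween-20.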

Assay [8] in a line: qHTS for Inhibitors of ATXN expression: Validation (AID 588378). Also: nearly all actives have a fitted effect of over 75% in size. Also: potency is read from the fitted curve at half-maximal effect. The procedure, abridged: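 Luciferase luminescence (Bright-Glo) from an ATXN2-FFLuc HEK293 line after 24 h compound exposure at 37 °C, preceded by a CellTiter-Fluor fluorescence viability read. Serial dilutions of a reference ATXN2 inhibitor and a luciferase inhibitor served as controls.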
Assay [9] can be described thus: qHTS for Inhibitors of ATXN expression: Validation of Cytotoxic Assay (AID 588349). Also: potency is read from the fitted curve at half-maximal effect. The essentials: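 Cytotoxicity counter-screen: HEK293 cells exposed to compound titrations, 72 hr, 37 degrees C. Read-out is intracellular ATP (CellTiter Glo luminescence) as a viability measure.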

Phosphoglycerate kinase, glycosomal (Trypanosoma brucei brucei), sequence (P07378 whole entry, looked up): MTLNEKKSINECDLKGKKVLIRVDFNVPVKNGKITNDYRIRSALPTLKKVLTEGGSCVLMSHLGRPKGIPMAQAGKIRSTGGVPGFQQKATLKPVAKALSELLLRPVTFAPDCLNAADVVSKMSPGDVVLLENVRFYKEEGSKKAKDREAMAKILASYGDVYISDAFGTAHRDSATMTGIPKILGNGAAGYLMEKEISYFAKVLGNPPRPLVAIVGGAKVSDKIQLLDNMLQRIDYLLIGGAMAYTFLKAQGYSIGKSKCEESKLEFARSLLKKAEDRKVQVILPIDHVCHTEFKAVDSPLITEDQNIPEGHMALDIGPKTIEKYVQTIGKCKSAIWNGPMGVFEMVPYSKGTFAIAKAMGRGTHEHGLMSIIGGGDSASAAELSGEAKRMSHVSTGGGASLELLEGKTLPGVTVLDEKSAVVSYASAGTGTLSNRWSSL
Galactokinase (Homo sapiens), sequence (P51570 whole entry, looked up): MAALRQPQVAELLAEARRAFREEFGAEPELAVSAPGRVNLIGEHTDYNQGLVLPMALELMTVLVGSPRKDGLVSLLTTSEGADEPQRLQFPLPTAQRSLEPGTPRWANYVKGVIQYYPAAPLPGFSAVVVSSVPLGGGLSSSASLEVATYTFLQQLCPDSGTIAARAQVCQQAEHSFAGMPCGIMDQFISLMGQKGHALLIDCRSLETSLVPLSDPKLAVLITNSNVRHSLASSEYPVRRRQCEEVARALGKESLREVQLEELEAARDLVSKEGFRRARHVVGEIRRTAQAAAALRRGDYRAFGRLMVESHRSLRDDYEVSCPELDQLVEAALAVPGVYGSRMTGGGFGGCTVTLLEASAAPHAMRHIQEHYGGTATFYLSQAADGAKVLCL
phosphoglycerate mutase (Leishmania major), sequence (Q4Q090 1-553): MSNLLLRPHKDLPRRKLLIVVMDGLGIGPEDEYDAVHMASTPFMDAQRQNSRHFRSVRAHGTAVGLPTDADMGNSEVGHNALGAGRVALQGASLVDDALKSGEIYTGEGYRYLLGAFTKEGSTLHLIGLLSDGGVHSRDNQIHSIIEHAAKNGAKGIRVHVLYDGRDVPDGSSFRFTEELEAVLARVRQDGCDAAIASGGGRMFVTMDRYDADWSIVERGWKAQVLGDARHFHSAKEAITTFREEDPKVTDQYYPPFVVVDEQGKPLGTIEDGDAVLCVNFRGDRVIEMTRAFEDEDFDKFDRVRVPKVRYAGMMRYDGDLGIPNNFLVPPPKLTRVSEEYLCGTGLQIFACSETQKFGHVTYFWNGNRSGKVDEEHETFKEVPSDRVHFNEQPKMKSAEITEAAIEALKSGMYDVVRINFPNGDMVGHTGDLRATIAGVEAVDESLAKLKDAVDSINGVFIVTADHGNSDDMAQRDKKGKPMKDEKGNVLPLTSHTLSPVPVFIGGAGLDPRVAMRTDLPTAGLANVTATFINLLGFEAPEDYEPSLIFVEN
Ubiquitin carboxyl-terminal hydrolase 1 (Homo sapiens), sequence (O94782 whole entry, looked up): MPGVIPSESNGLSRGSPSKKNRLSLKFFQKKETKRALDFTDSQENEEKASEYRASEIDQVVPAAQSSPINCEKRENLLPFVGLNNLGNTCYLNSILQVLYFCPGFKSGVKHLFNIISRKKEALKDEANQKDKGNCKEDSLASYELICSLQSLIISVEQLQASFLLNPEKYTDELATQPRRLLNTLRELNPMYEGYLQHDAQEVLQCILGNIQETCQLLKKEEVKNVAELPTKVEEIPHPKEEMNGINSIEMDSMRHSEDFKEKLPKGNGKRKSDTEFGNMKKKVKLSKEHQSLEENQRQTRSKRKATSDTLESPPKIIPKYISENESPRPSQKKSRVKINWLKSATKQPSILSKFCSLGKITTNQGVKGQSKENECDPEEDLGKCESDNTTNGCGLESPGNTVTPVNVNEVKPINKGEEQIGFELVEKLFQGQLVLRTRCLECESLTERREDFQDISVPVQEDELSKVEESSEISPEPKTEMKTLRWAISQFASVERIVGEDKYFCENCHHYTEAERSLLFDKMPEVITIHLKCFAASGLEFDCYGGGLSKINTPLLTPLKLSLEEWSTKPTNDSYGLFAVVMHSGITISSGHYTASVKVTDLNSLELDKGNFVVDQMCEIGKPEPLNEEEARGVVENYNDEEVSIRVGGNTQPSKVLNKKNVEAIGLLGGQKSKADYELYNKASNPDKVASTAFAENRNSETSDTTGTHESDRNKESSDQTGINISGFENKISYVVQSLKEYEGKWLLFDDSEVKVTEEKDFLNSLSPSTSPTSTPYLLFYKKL
Peptidyl-prolyl cis-trans isomerase NIMA-interacting 1 (Homo sapiens), sequence (Q13526 whole entry, looked up): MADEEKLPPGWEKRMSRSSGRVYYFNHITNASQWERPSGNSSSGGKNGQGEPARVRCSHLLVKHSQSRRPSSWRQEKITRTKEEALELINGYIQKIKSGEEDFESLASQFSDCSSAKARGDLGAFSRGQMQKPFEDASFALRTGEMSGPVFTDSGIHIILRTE

For the compound `COCCOC(=O)C1=C(C)NC(C)=C(C(=O)OC/C=C/c2ccccc2)C1c1cccc([N+](=O)[O-])c1` (stereo not drawn), the compound was called inactive in [1], in assay [2], in assay [3] and in assay [4]. As for `C=Cc1c(C)c2cc3[nH]c(cc4nc(cc5nc(cc1[nH]2)C(C)=C5CCC(=O)O)C(CCC(=O)O)=C4C)c(C)c3C=C`, the compound was called inactive in assay [1], in [5], in assay [6], in [3] and in assay [4]. Moreover, in assay [7], the Potency entry was “inactive and 50.1 µM (active)”. For the same compound, the Potency result in assay [8] is “inactive”.

With `CC(=O)Nc1ccc(/C=N/NC(N)=S)cc1`, in [7], the Potency result was “inactive”.

Take `CN1CCCCC1CCN1c2ccccc2Sc2ccc(S(C)=O)cc21` (stereo not drawn): in assay [7], the Potency entry was “inactive”. On the same count and under the same terms, then `CC(=O)CCC(=O)O`, with “inactive”.

Consider `CCN(CC)C(C)CN1c2ccccc2Sc2ccccc21` (stereo not drawn), for which the compound was classed as inactive in [1], in assay [2], in assay [3] and in [4]. Moreover, in assay [7], the Potency is 44.7 µM (active) and inactive. Also, the Potency entry in assay [9] was “inactive”. Consider `CC1(C)OC(=O)NC1=O`, for which, in [7], the Potency result was “inactive”. For `NC(=O)NC(=O)Cc1ccccc1`, the Potency result in assay [7] was “inactive”. For `CCN(CC)CCCC(C)Nc1c2ccc(Cl)cc2nc2ccc(OC)cc12` (stereo not drawn), the compound was classed as inactive in assay [1], in assay [5], in assay [6] and in [3]. In assay [7], the Potency was 56.2 µM (active) and 79.4 µM (active). For the compound `CC[C@H]1CN2CCc3cc(OC)c(OC)cc3[C@@H]2C[C@@H]1C[C@H]1NCCc2cc(OC)c(OC)cc21`, the outcome in assay [1], in assay [5], in [2], in assay [3] and in assay [4] was inactive.

`CSc1ccc2c(c1)C(N1CCN(C)CC1)Cc1ccccc1S2` (stereo not drawn): the result in assay [1], in assay [5], in assay [6], in assay [2], in assay [3] and in assay [4] was inactive. In addition, the Potency in assay [9] was 31.6 µM (active); in assay [8], 14.1 µM (active). For the compound `O=C(O)CC(O)C(=O)O` (stereo not drawn), the Potency entry in [7] was “inactive”. The same measure, in the same setting: then `CC(C)(C)NCC(O)COc1ccc(NC(=O)NC2CCCCC2)cc1` (stereo not drawn), with “inactive”. With `C[C@H]1O[C@@H](n2cc(F)c(=O)[nH]c2=O)[C@H](O)[C@@H]1O`, the outcome in [5] and in [6] was inactive. The Potency result in [7] was “inactive”.

As for `CCOC(=O)[C@H](CCc1ccccc1)N[C@@H](C)C(=O)N1C(=O)N(C)C[C@H]1C(=O)O`, the Potency entry in [7] is “inactive”. Still for that read-out and setting: then `CC1(C)CO[C@@H](CC(=O)O)CN1`, with “inactive”; and `CC[C@@]1(c2ccccc2)NC(=O)N(C)C1=O`, with “inactive”; and `COc1ccc(S(=O)(=O)Nc2nnc(CC(C)C)s2)cc1`, with “inactive”. Still for that read-out and setting: then `Cc1ccc(C(C)C)cc2c(C)ccc1-2`, with “inactive”; and `COc1cc(C(=O)N2CCOCC2)cc(OC)c1OC`, with “inactive”; and `NS(=O)(=O)c1cc2c(cc1Cl)NC(CSCc1ccccc1)=NS2(=O)=O`, with “inactive”. Same read-out and setting: in the case of `O=c1[nH]c(=O)c2[nH]c(=O)[nH]c2[nH]1` it was “inactive”; in that of `CCOC(CN1CCN(CC(C)C(=O)c2ccccc2)CC1)c1ccccc1` (stereo not drawn), “inactive”; in that of `Cc1c(Cl)cccc1Nc1ccccc1C(=O)O`, “inactive”. Take `CCCCOc1cc(C(=O)OCCN(CC)CC)ccc1N`: the Potency entry in assay [7] is “inactive”. Same read-out and setting: then `COc1cc2[nH]c(=O)[nH]c(=O)c2cc1OC`, with “inactive”; and `CCN(CC)CCNC(C(=O)OCCC(C)C)c1ccccc1` (stereo not drawn), with “inactive”; and `CN1CCC[C@@H]1Cc1c[nH]c2ccc(CCS(=O)(=O)c3ccccc3)cc12`, with “inactive”. On the same count and under the same terms, in the case of `CN1CCOC(c2ccccc2)c2ccccc2C1` (stereo not drawn) it was “inactive”. The same measure, in the same setting: in the case of `O=S(=O)(O)c1cc(I)c(O)c2ncccc12` it was “inactive”. As to `CC(=O)Oc1ccc(C2(c3ccc(OC(C)=O)cc3)C(=O)Nc3ccccc32)cc1`, in [7], the Potency result was “inactive”. Same read-out and setting: then `CCCCN1CCCC[C@H]1C(=O)Nc1c(C)cccc1C`, with “inactive”; and `C[C@H](N)[C@H](O)c1cccc(O)c1`, with “inactive”. On the same count and under the same terms, then `O=C1NC(=O)[C@@]2(CCOc3ccc(F)cc32)N1`, with “inactive”. The same measure, in the same setting: then `Cc1ccc2nc(N)[nH]c(=O)c2c1Sc1ccncc1`, with “inactive”; and `CC(=O)c1ccc2c(c1)N(CCCN(C)C)c1ccccc1S2`, with “inactive”; and `CCCCc1ncc(/C=C(\Cc2cccs2)C(=O)O)n1Cc1ccc(C(=O)O)cc1`, with “inactive”. For `CCC(=O)Nc1ccc(O)cc1`, the Potency result in assay [7] is “inactive”. The same measure, in the same setting: in the case of `CC(=O)NC(Cc1ccccc1)C(=O)O` (stereo not drawn) it was “inactive”. On the same count and under the same terms, in the case of `[O-][n+]1cccc(CO)c1` it was “inactive”.

Regarding `CCCCN(CCCC)CCCOC(=O)c1ccc(N)cc1`, the Potency result in assay [7] was “inactive”. The same measure, in the same setting: in the case of `O=C(Oc1ccccc1C(=O)O)c1ccccc1O` it was “inactive”.
